Source: PubChem BioAssay (NCATS)
Results filed as inconclusive are left out. Values without a mark were called inactive. The source made the active and inactive calls. The call rests on the fitted dose curve; in most records, active means well fitted inhibition curve with a large enough effect; inconclusive means small, poorly fitted or top-dose-only effect; inactive means flat fitted curve, though single readings scatter.

Tested on: CRL-7250
Experiment: Cytotoxic Profiling of Annotated Libraries Using Quantitative High-Throughput Screening (AID 1296008); further: nearly all actives have a fitted effect of over 60% in size
Details: Five cell lines viability, CellTiter-Glo ATP luminescence, 48-72 h; max response: hits give low values
How it was run: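 Compounds were pin-transferred onto cells and incubated 48 or 72 hr at 37 degree Celsius, 95% humidity. CellTiter-Glo was added, plates sat 10 min at room temperature, then ATP-coupled luminescence was imaged as the viability read-out.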
On the % scale 0 is the no-effect control and ±100 the full control effect; potency means the concentration at half of the fitted maximal effect.

| Structure (SMILES) | outcome | max response | Potency |
| --- | --- | --- | --- |
| CC1(C)CC[C@@]2(C(=O)O[C@@H]3O[C@H](CO)[C@@H](O)[C@H](O)[C@H]3O)C(C1)C1=CCC3[C@@]4(C)CC[C@@H](O[C@@H]5O[C@H](C(=O)O)[C@@H](O[C@@H]6OC[C@@H](O)[C@H](O)[C@H]6O)[C@H](O[C@@H]6OC[C@](O)(CO)[C@H]6O)[C@H]5O)C(C)(C)C4CC[C@@]3(C)[C@]1(C)C[C@H]2O (some centres undefined) | inactive | – | – |
| CC[C@@H](O)C[C@@H]1C(C)=C[C@@H]2CCCC[C@@H]2[C@@]1(C)C(=O)O | – | -0.45% | – |
| C[C@H]1CC[C@@H]2N(C1)C[C@@H]1[C@H]([C@@H](O)[C@H](O)[C@]3(O)[C@H]1C[C@@]14OC5(O)[C@@H](C[C@@H](O)[C@@H]31)[C@]4(C)CC[C@@H]5O)[C@]2(C)O | inactive | – | – |
| C=C1CCCC2(C)CC3(OC)OC(=O)C(C)=C3CC12 (centres undefined) | – | 2.37% | – |
| CC(=O)OC1C(O)C2C(C)C3=CC(=O)OC3(O)CC2C2(C)CCCC(C)(CO)C12 (centres undefined) | inactive | – | – |
| NCCCNc1ccc(Nc2nccc(Nc3cc(C4CC4)[nH]n3)n2)cc1 | – | – | 731 nM (active) |
| CCO[C@@H]1OC(=O)C[C@@H]1NC(=O)[C@@H]1CCCN1C(=O)[C@@H](NC(=O)c1ccc(N)c(Cl)c1)C(C)(C)C | – | 1.63% | – |
| O=S(=O)(NCC1CC1)c1ccc(Nc2nccc(N3CCCc4cc(O)ccc43)n2)cc1 | – | – | 1160 nM (active) |
| CC(O)(CC(=O)O)CC(=O)OCc1ccc(O[C@@H]2O[C@H](CO)[C@@H](O)[C@H](O)[C@H]2O)cc1 (some centres undefined) | inactive | – | – |
| Nc1nccn2c(C3CCC(C(=O)O)CC3)nc(-c3cc4cccc(Cl)c4[nH]3)c12 (centres undefined) | – | – | 1460 nM (active) |
| Cc1oc2ccccc2c1CNC(=O)NCc1cccs1 | – | 1.28% | – |
| CC1(C)CCCC2(C)C1CC=C1C(=O)OC(O)C12O (centres undefined) | – | -7.54% | – |
| COC(=O)CCSCc1ccc(-c2onc(C)c2NC(=O)OC(C)c2ccccc2Cl)cc1 (centres undefined) | – | -4.23% | – |
| COC(=O)Cc1cc2c(c([N+](=O)[O-])c1)N(C(=O)CC[C@H](N)C(=O)O)CC2 | – | -4.18% | – |
| CC(C)c1cc(C(=O)N2CC[C@@H](NC(=O)C3CC3)C2)n[nH]1 | – | -17.8% | – |
| CC(C)=CCC/C(C)=C/CO[C@@H]1O[C@H](CO)[C@@H](O)[C@H](O)[C@H]1O | – | -5.48% | – |
| CC(C)CN(C[C@@H](O)[C@H](Cc1ccccc1)NC(=O)O[C@@H]1CO[C@H]2OCC[C@H]21)S(=O)(=O)c1ccc(N)cc1 | – | 4.36% | – |
| NC(=O)c1cnc(NCCc2ccc(O)c(Cl)c2)nc1NCc1ccccc1 | – | – | 7310 nM (active) |
| COc1c2c(cc3c1-c1c(cc4c(c1OC)OCO4)CC(C)C(C)C3)OCO2 (centres undefined) | – | 1.23% | – |
| CC1C(=O)OCC2=CCN3CCC(OC(=O)C(C)(O)C1(C)O)C23 (centres undefined) | inactive | – | – |

| Structure (SMILES) | outcome | max response | Potency |
| --- | --- | --- | --- |
| CC1(C)CC[C@]2(C(=O)O[C@@H]3O[C@H](CO)[C@@H](O)[C@H](O)[C@H]3O)CC[C@]3(C)C(=CCC4[C@@]5(C)C[C@@H](O)[C@H](O)[C@@](C)(CO)C5CC[C@]43C)C2[C@@H]1O (some centres undefined) | – | 1.08% | – |
| CC1(C(=O)O)CCCC2(C)C3=CCC4CC3(CCC12)CC4CO (centres undefined) | – | -23% | – |
| COc1cc(Nc2nc3ccccc3nc2NS(=O)(=O)c2ccc(NC(=O)c3ccc(OC)c(C)c3)cc2)cc(OC)c1 | – | -3.06% | – |
| c1ccc(N2CCN(CCc3nn[nH]n3)CC2)cc1 | – | 4.82% | – |
| CC(=O)OC[C@@]12C(=O)C[C@@H](C)[C@]3(C[C@@H](c4ccoc4)O[C@H]3OC(C)=O)[C@H]1CCC[C@]21CO1 | – | -15.6% | – |
| C=C[C@H]1[C@H](O[C@@H]2O[C@H](CO)[C@@H](O)[C@H](O)[C@H]2O)OC=C(C(=O)OC)[C@H]1C/C=C(/C=O)[C@@H]1C(C(=O)OC)=CO[C@@H](O[C@@H]2O[C@H](CO)[C@@H](O)[C@H](O)[C@H]2O)[C@@H]1C=C | – | -8.61% | – |
| COc1cc2c(cc1OC)N1C(=O)C[C@]34C=CCN5CC[C@@H]2[C@@H](CC3)[C@]514 | inactive | – | – |
| C[C@H]1Oc2cc(cnc2N)-c2c(nn(C)c2C#N)CN(C)C(=O)c2ccc(F)cc21 | – | – | 36.6 nM (active) |
| C=C1CC[C@@H]2[C@@](C)(CO[C@@H]3O[C@H](CO)C(O)[C@H](O)C3O)[C@H](O)CC[C@@]2(C)[C@@H]1CC/C(C)=C/CO (some centres undefined) | inactive | – | – |
| CC(C)O[C@@H]1O[C@H](CO)[C@@H](O)[C@H](O)[C@H]1O | – | 1.32% | – |
| CC(C)=CCC/C(C)=C/CC/C(C)=C/COC1OC(COC2OCC(OC3OCC(O)C(O)C3O)C(O)C2O)C(O)C(OC2OC(C)C(OC3OC(C)C(OC4OCC(OC5OC(C)C(O)C(O)C5O)C(O)C4O)C(O)C3O)C(O)C2O)C1O (centres undefined) | – | 1.98% | – |
| CC(C)C(=O)OC[C@H]1O[C@H](O[C@H]2O[C@H](CO)[C@@H](O)[C@H](O)[C@H]2O)[C@H](O)[C@@H](O)[C@@H]1O | – | -1.64% | – |
| COc1cccc(Nc2ncnn3ccc(CN4CC[C@@H](N)[C@H](O)C4)c23)c1 | – | – | 8200 nM (active) |
| CC(=O)OC[C@H]1O[C@H](O[C@]2(CO)O[C@H](CO)[C@@H](OC(=O)/C=C/c3ccccc3)[C@@H]2O)[C@H](O)[C@@H](O)[C@@H]1O | – | -26.1% | – |
| Cc1nc(NC(=O)N2CCCC2C(N)=O)sc1-c1csc(C(C)(C)C)n1 (centres undefined) | – | -8.95% | – |
| O=C(O)Cc1ccc2oc(-c3ccc(NC(=O)/C=C/c4ccc(Br)cc4)c(F)c3)nc2c1 | – | 4.13% | – |
| CC1CCC2(C(=O)O)CCC3(C)C(=CCC4C5(C)CCC(O)C(C)(CO)C5CCC43C)C2C1(C)O (centres undefined) | – | 0.977% | – |
| CC(C)(O)CC(CO)NC(=O)CC(O)CC(=O)Cc1ccccc1 (centres undefined) | – | 2.18% | – |
| C[C@@H]1O[C@@H](O[C@@H]2[C@@H](O[C@@H]3O[C@@H](C)[C@H](O[C@@H]4OC[C@H](O)[C@H](O[C@@H]5OC[C@@H](O)[C@H](O)[C@H]5O)[C@H]4O)[C@@H](O[C@@H]4OC[C@](O)(CO)[C@H]4O)[C@H]3O)[C@H](OC(=O)[C@]34CCC(C)(C)C[C@H]3C3=CCC5[C@@]6(C)C[C@H](O)[C@H](O[C@@H]7O[C@H](CO[C@@H]8OC[C@H](O)[C@H](O)[C@H]8O)[C@@H](O)[C@H](O)[C@H]7O)C(C)(C)C6CC[C@@]5(C)[C@]3(C)C[C@H]4O)OC[C@H]2O)[C@H](O)[C@H](O)[C@H]1O (some centres undefined) | inactive | – | – |
